# Source: PubChem
# PP1 counter: counter-screen for PP5 inhibitors: inhibitors of human PP1-alpha; purified PP1alpha, OMFP fluorescence; P62136; 320,000 tested, 0.9% active; inhibition, % at 6.7 µM;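 active = inhibition above the mean inhibition of all tested compounds plus 3 SD, computed separately for each screening campaign, cut at about 15% in these data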
# Target sequence (P62136 whole entry, looked up): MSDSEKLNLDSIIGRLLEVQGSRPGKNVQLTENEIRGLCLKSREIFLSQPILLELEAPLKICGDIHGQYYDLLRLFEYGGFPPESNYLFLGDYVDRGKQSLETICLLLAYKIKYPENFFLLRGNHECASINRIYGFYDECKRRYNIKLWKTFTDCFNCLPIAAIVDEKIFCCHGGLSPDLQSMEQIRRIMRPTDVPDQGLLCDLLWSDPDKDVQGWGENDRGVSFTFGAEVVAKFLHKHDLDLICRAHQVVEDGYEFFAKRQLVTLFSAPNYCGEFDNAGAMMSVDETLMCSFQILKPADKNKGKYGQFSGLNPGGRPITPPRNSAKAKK
# pPAFAH inh: inhibitors of human plasma PAF acetylhydrolase (pPAFAH) | inhibition, % at 3.39 µM | AID 463082 | 330,000 tested, 1.5% active | recombinant pPAFAH, FP-rhodamine probe fluorescence polarization | Q13093;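 active = inhibition above the mean inhibition across the screen plus 3 SD, cut at about 25% in these data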;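 also: inhibitors block binding of the rhodamine activity-based probe so polarization drops; 0% = enzyme with DMSO and 100% = wells lacking pPAFAH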
# PAFAH2 inh: inhibitors of human PAFAH2. Q99487. recombinant PAFAH2, FP-rhodamine activity probe, fluorescence polarization. inhibition, % at 3.39 µM. 340,000 tested, 0.99% active;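 active = inhibition above the mean over all tested compounds plus 3 SD, cut at about 30% in these data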;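 also: inhibitors block probe labeling of enzyme so polarization drops; 0% = enzyme with DMSO and 100% = wells lacking PAFAH2 protein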
# PP5 primary: PP5 (human) phosphatase inhibition | P53041 | purified PP5c, OMFP substrate fluorescence | inhibition, % at 6.7 µM | 320,000 tested, 0.18% active | AID 1987;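 active = inhibition above the campaign's mean inhibition across all tested compounds plus 3 SD, cut at about 9.5% in these data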;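 also: 0% = DMSO only and 100% = 100 µM cantharidin control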
# PAFAH1B3 inh: PAFAH1B3 (human) inhibition; Q15102; recombinant PAFAH1B3, FP-rhodamine probe, fluorescence polarization; inhibition, % at 3.39 µM; 340,000 tested, 0.28% active; AID 492972;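 active = inhibition above the screen-wide average of all tested compounds plus 3 SD, cut at about 25% in these data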;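 also: 0% = enzyme with DMSO only and 100% = wells lacking PAFAH1B3 protein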
# PAFAH1B2 inh: PAFAH1B2 (human) inhibition. 340,000 tested, 1.2% active. P68402. inhibition, % at 3.39 µM. recombinant PAFAH1B2, FP-rhodamine activity probe, fluorescence polarization. AID 492953;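 active = inhibition above the mean of all tested compounds plus 3 SD, cut at about 24% in these data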;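 also: 0% = enzyme with DMSO and 100% = wells lacking PAFAH1B2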
# Target sequence (P68402 whole entry, looked up): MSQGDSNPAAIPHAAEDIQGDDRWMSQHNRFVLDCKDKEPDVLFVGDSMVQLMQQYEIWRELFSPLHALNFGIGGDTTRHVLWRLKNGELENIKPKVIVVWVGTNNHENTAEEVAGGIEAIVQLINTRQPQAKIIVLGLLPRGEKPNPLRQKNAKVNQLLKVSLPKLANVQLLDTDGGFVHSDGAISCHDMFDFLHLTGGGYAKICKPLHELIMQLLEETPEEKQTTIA
# PAFAH2 confirm: confirmation of human PAFAH2 inhibitors. shares compounds with PAFAH2 inh. recombinant PAFAH2, FP-rhodamine activity probe, fluorescence polarization. inhibition, % at 3.39 µM. 2,300 tested, 65% active. AID 493030;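 active = mean inhibition over three repeats above a set limit taken from the earlier primary screen, cut at about 30% in these data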;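 also: inhibitor blocks binding of rhodamine activity probe so polarization falls; 0% = enzyme with DMSO and 100% = wells lacking PAFAH2 protein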
# Starred values were filed as active, the others as inactive; . = no result given. Hits are enriched below; roughly 3.4% of the tested compounds scored in any of these assays.
SMILES,PP1 counter,pPAFAH inh,PAFAH2 inh,PP5 primary,PAFAH1B3 inh,PAFAH1B2 inh,PAFAH2 confirm
CCOc1ccc(CCNC(=O)C2CCCN(S(C)(=O)=O)C2)cc1OCC (stereo not drawn),-5,5,0,-2,1,3,.
CCOC(=O)C1=C(C)N=c2s/c(=C\c3ccc(O)c([N+](=O)[O-])c3)c(=O)n2C1c1ccccc1OC (stereo not drawn),10,23,36*,5,20,15,25
COc1cc(SC)ccc1C(=O)OCC(=O)NC1CC1,0,3,4,-1,9,5,.
Cc1nc(NC(=O)COC(=O)CCC(=O)c2cccs2)c(Cl)cc1Cl,-3,21,4,-1,6,0,.
O=C(COC(=O)c1ccccc1F)NC1CC1,-6,7,30*,0,7,5,28
Cc1ccc([N+](=O)[O-])c(NC(=O)COC(=O)C2CC3CCCC(C2)C3=O)c1C (stereo not drawn),2,0,34*,0,8,2,32*
O=C(COC(=O)c1c(F)cccc1Cl)NC1CCCCC1,.,.,66*,.,5,3,48*
COc1cc(/C=C/C(=O)OCC(=O)Nc2cc(S(=O)(=O)N(C)C)ccc2Cl)ccc1O,-3,8,60*,0,-1,2,60*
CC(C)(CC(=O)OCC(=O)Nc1ccccc1F)CC1=NS(=O)(=O)c2ccccc2N1,-1,0,31*,3,1,-7,28
CCOC(=O)/C(C#N)=C/Nc1ccccc1NS(=O)(=O)c1ccc(C)c(C)c1,-8,1,1,0,4,3,.
O=c1oc(-c2cccc(S(=O)(=O)N3CCOCC3)c2)nc2ccccc12,-4,0,61*,0,-1,-1,55*
Cc1cc(C(=O)OCC(=O)Nc2cc(S(=O)(=O)N(C)C)ccc2C)c(C)o1,3,5,.,0,.,.,.
CCCCc1nnc(SCC(=O)Nc2nccs2)n1C,0,-1,4,1,9,6,.
Cc1cc(OC(C)C(=O)NCCc2c[nH]c3ccccc23)c2c(C)cc(=O)oc2c1 (stereo not drawn),1,4,-2,1,1,22,.
COc1ccc(/C=C/C(=O)OCC(=O)NC2CCCC(C)C2C)cc1S(=O)(=O)N1CCOCC1 (stereo not drawn),2,0,67*,0,-1,2,75*
O=C(CC12CC3CC(CC(C3)C1)C2)NCC(=O)N1CCc2ccccc2C1,-4,10,81*,1,9,12,71*
CCC(=O)Nc1c(C#N)c2nc3ccccc3nc2n1-c1ccc(C)cc1,.,.,3,.,6,3,.
O=C(NCc1cccnc1)/C(=C/c1ccc(Cl)cc1)NC(=O)c1ccccc1,-2,4,-6,1,-1,1,.
O=c1c(C(c2c(O)nc3n(c2=O)CCS3)c2cccc3ccccc23)c(O)nc2n1CCS2,-10,-5,37*,1,-3,3,26
CN(C)S(=O)(=O)c1ccc(Cl)c(NC(=O)COC(=O)/C=C/c2ccc(S(=O)(=O)N3CCOCC3)cc2)c1,-5,-1,31*,-4,5,-1,26
O=C(c1cc(S(=O)(=O)N2CCOCC2)c(Cl)cc1Cl)N1CCCC1,.,.,-4,.,2,3,.
O=C(COC(=O)/C=C/c1cccs1)Nc1cccc(S(=O)(=O)N2CCOCC2)c1,-5,4,68*,1,0,0,56*
C=CCN1C(=O)/C(=C2/Sc3ccccc3N2CCCS(=O)(=O)O)SC1=S,3,25*,34*,1,16,14,22
COc1ccc(-n2nnnc2SCC(N)=O)cc1,-1,6,-1,2,1,2,.
N[C@@H](Cc1ccccc1)c1nnc(SCc2ccccc2F)o1,1,2,6,4,8,4,.
SMILES,PP1 counter,pPAFAH inh,PAFAH2 inh,PP5 primary,PAFAH1B3 inh,PAFAH1B2 inh,PAFAH2 confirm
CN1C(=O)c2cccc3c(Cl)ccc(c23)C1=O,0,3,5,3,-2,-1,.
CC(C)(C)c1ccc(C(=O)Cn2nc(C(=O)O)c3ccccc3c2=O)cc1,14,2,4,0,3,0,.
Cn1c(=O)c2c(nc(N/N=C/c3ccncc3)n2Cc2ccccc2)n(C)c1=O,-1,6,4,-1,-5,6,.
COc1cc(-c2cccs2)cc(=O)c2c(C)oc(C)c12,3,22,32*,1,7,4,6
CCCCCCC[C@@H](C/C=C/CCC(=O)O)OC,.,11,0,.,8,10,.
COc1cc(C(C)=O)ccc1COc1ccc(C(=O)OCC(=O)NC(C)(C)C)cc1OC,-3,20,74*,-1,-3,-2,79*
O=C(c1ccccc1)N1CCN(C2CC3CCC2C3)CC1 (stereo not drawn),0,2,-2,4,0,0,.
COc1ccc2oc(C(=O)OCC(=O)NC(C)(C#N)C3CC3)c(C)c2c1 (stereo not drawn),-4,12,47*,1,8,3,41*
CCOC(=O)c1sc(CS(=O)(=O)c2ccc(Cl)cc2)nc1C,0,5,-7,0,-2,7,.
O=C(O)/C(=C\c1ccccc1OC(F)F)c1ccc(-c2ccccc2)cc1,11,13,49*,3,3,-4,40*
C[C@H](CO)N1C[C@H](C)[C@@H](CN(C)S(C)(=O)=O)Oc2ccc(NC(=O)CCN3CCOCC3)cc2C1=O,.,1,4,.,11,5,.
CCN(C1CCCCC1)S(=O)(=O)CCNC(=O)c1ccc2c(c1)OCO2,-2,4,-10,1,4,5,.
Cc1ccc(-c2c(C(=O)N(C)Cc3ccccc3)oc(=O)c3ccccc23)cc1,5,7,-2,5,-2,2,.
COc1ccccc1CNC(=O)COC(=O)c1c[nH]c2ccccc12,.,.,33*,.,6,0,18
COc1ccc(C(=O)O/N=C(\N)Cc2cccs2)cc1OC,-4,13,79*,-2,6,2,76*
O=C(C=Cc1ccco1)c1cc(Cl)ccc1O,.,.,6,.,5,3,.
Cc1cc(C)nc(SCC(=O)N/N=C/c2cc(C)n(-c3ccccc3C)c2C)n1,2,10,11,2,2,2,.
CCc1noc(C)c1C(=O)OCC(=O)NCc1ccccc1,-5,2,-2,0,5,7,.
O=C(Nc1ncc2c(n1)CC(c1ccco1)CC2=O)c1ccccc1 (stereo not drawn),-9,0,-1,6,6,-1,.
